The text below walks through data of the OligoGym collection.
Also: reference of the scale not given here.

The target of the first assay is WFDC12. Briefly: pooled miR-30 sensor sort-seq; sequence = guide strand. The settings on record: shRNA.
Regarding TTGTCAGCTGGGCAAACCCCTG, the sensor-assay potency score (higher = more potent) is -1.97.

Sequence TTCACAGGAATCACACACTTGA came in with a sensor-assay potency score (higher = more potent) of -0.211.

Take TGACACATCTTCATCCTTGTTT: the sensor-assay potency score (higher = more potent) was 0.329.

Turning to TGGTCTGTGTGACACTGGGGAG, the sensor-assay potency score (higher = more potent) was -1.92.

Consider ATGGCCTTGACACATCTTCATC, for which the sensor-assay potency score (higher = more potent) was -1.78.

In the case of TCCTCCTTCTTCCAGTTCCTTC, the sensor-assay potency score (higher = more potent) is -1.8.

Take TTGACACATCTTCATCCTTGTT: the sensor-assay potency score (higher = more potent) was -1.2.

TGCAGGTAACAACACTTCCTTT yielded a sensor-assay potency score (higher = more potent) of -1.24.

As for AAGAACGAGAGACACCATGAGG, the sensor-assay potency score (higher = more potent) was -1.13.

Regarding TTTAACTCCTTCCACAGCCACC, the sensor-assay potency score (higher = more potent) is -1.29.

For AACAACACTTCCTTTCCCCCAG, the sensor-assay potency score (higher = more potent) was -0.813.

The target in another assay is WFDC5. Described as above. The settings on record: shRNA.
For TCTGAGTCCTTGTGACACAGGT, the sensor-assay potency score (higher = more potent) is -0.214.

Regarding AGTCCTTGTGACACAGGTGGTT, the sensor-assay potency score (higher = more potent) was -1.67.

In the case of TCTTCCTGCCAAAGACAGCAGG, the sensor-assay potency score (higher = more potent) is -1.27.

TGTAGCAGCACTTCCTGGTCAA returned a sensor-assay potency score (higher = more potent) of 0.234.

For the sequence TCAAGGGACACTGGCTGTCTTC, the sensor-assay potency score (higher = more potent) is -1.2.

Sequence TTCCTGGTCAAGGGACACTGGC gave a sensor-assay potency score (higher = more potent) of -1.55.

Sequence TTTTTGCCCGAGCAGTCTGAGT came in with a sensor-assay potency score (higher = more potent) of -1.7.

The sequence TGACACAGGTGGTTCATGGGGC gave a sensor-assay potency score (higher = more potent) of 0.531.

Regarding TCTGTAGCAGCACTTCCTGGTC, the sensor-assay potency score (higher = more potent) is -0.738.

Consider TGTCTTCCACGCACTGGTCAGG, for which the sensor-assay potency score (higher = more potent) was -1.15.

As for TTTTGGTGGAGGAAGCAGCATG, the sensor-assay potency score (higher = more potent) is -0.976.

As to TGGCTGTCTTCCACGCACTGGT, the sensor-assay potency score (higher = more potent) was -0.871.

A further assay concerns the target WFDC8. Described as above. The settings on record: shRNA.
On to TACATTTCAGTCCACAATGTGA, for which the sensor-assay potency score (higher = more potent) is -1.04.

Regarding TATTTGAAGGGTGTGCAGCGGT, the sensor-assay potency score (higher = more potent) is -0.17.

On to TAACAATTAACATGCAGGCCGT, for which the sensor-assay potency score (higher = more potent) was -0.862.

Turning to TGGATTCACAACATTTGTCTGT, the sensor-assay potency score (higher = more potent) was -0.069.

Take TTAACAATTAACATGCAGGCCG: the sensor-assay potency score (higher = more potent) was -0.341.

Sequence TTGTGTTTGATCTTCTTGGTCA yielded a sensor-assay potency score (higher = more potent) of 0.398.

As for TCTCTTTGGGACATAACCCTGG, the sensor-assay potency score (higher = more potent) is -0.176.

For the sequence AAACCTTTTTTGACTGTCCAGG, the sensor-assay potency score (higher = more potent) was -1.14.

On to ATCTGTGTTACATGAGTCCGGA, for which the sensor-assay potency score (higher = more potent) is -0.285.

On to TTGTCCATCCTTAACAATTAAC, for which the sensor-assay potency score (higher = more potent) was -1.71.

TTTTTGACTGTCCAGGCCCTGG came in with a sensor-assay potency score (higher = more potent) of -1.19.

Sequence TTGGGTTTATCAATCTTGGTAC displayed a sensor-assay potency score (higher = more potent) of 0.104.

Another assay deals with WFIKKN1. The assay is described as above. The settings on record: shRNA.
Turning to TCGGCGTCCATATAGCAGCGGT, the sensor-assay potency score (higher = more potent) is -1.4.

Turning to TCTCTCGCTGGTGACTCTGCTT, the sensor-assay potency score (higher = more potent) was -0.761.

For the sequence TGATGCAGCACTTCTCAGCAGC, the sensor-assay potency score (higher = more potent) was -0.485.

TTGACGCGCTTCTCGCTGGCGG gave a sensor-assay potency score (higher = more potent) of -0.83.
